# Results published in PubChem BioAssay (NCATS).
# Records with an inconclusive call do not appear. A number with no mark means an inactive call. The source made the active and inactive calls. Calls follow the shape of the dose curve; as a rule, active = well fitted cell-killing curve with a large enough effect; inconclusive = small, poorly fitted or top-dose-only effect, or effect the other way; inactive = no such curve, though single readings can be large or run the other way.
# Test: Quantitative High-Throughput drug screen in 47 multiple myeloma cell lines against the NCATS MIPE library collection: PCM6_Riken cell viability assay (AID 1919870); also: nearly all actives have a fitted effect of over 30% in size
# Conditions: CellTiter-Glo ATP, 48 h; series mostly up to 45.8 µM; viability (% of control): at the top concentration
# Text: PI: Beverly A. Mock Ph.D.
# Laboratory of Cancer Biology and Genetics,
# Center for Cancer Research, National Cancer Institute,
# National Institute of Health, Bethesda, Maryland
# Drug resistance and disease progression are common in multiple myeloma (MM) patients, underscoring the need for new therapeutic combinations. […] We hypothesized that effective combinations would reduce MYC expression and enhance p16 activity. […] These preclinical data identify potentially useful drug combinations for evaluation in drug-resistant MM and reveal potential mechanisms of combined drug sensitivity.
# Described herein is the primary MIPE qHTS used to cherrypick compounds. Validated compounds were then further tested for potential synergistic activiy.
# [1] Peat TJ, Gaikwad SM, Dubois W, Gyabaah-Kessie N, Zhang S, Gorjifard S, Phyo Z, Andres M, Hughitt VK, Simpson RM, Miller MA, Girvin AT, Taylor A, Williams D, D'Antonio N, Zhang Y, Rajagopalan A, Flietner E, Wilson K, Zhang X, Shinn P, Klumpp-Thomas C, McKnight C, Itkin Z, Chen L, Kazandijian D, Zhang J, Michalowski AM, Simmons JK, Keats J, Thomas CJ, Mock BA. Drug combinations identified by high-throughput screening promote cell cycle transition and upregulate Smad pathways in myeloma. Cancer Lett. 2023 Aug 1;568:216284. doi: 10.1016/j.canlet.2023.216284. Epub 2023 Jun 24. PMID: 37356470; PMCID: PMC10408729.
# SEQUENCE No. (e.g., 1, 2, 3, etc.); […] (e.g., Cells, Incubation, Reagent, etc.); VALUE and DESCRIPTION.
# 1; Cells; 5 uL; white, solid bottom 1536-well Greiner assay plate.
# 2; Compounds; 23 nL; Kalypsis pin tool (Wako USA) equipped with a 1536-well pin head to transfer to the assay plates.
# 3; Incubation; 48 hours; 37C incubation.
# 4; Reagent;5uL; CellTiter Glo (Promega).
# 5; Detector; 425V; Luminescence; Viewlux PerkinElmer.
# NOTES (numbers refer to Sequence numbers above)
# 1. The cell-based screening methods employed in this study were like those previously published. Briefly, the corresponding myeloma cell lines were screened in 1,536-well plates with 500 cells, 5-uL per well for inhibition of cell viability (assessed by measuring ATP levels with CellTiterGlo).
# 2. NCATS MIPE 4.0 library of approved and investigational drugs were added using the Kalypsis pin tool. Wells treated with DMSO only for 100% viability and media only for 0% viability were used as controls.
# 3. The assay plates were covered and incubated for 48 hours in a 37C, 5% CO2 incubator with controlled humidity.
# 4. After 48 hours, CellTilter-GloTM luminescent substrate mix (Promega) reagent was added to the assay plate and plates we incubated for 5 min at room temperature.
# 5. Signal was measured as median relative luminescence units on a ViewLux (PerkinElmer) multiplate reader.
# [1] Heske CM, Davis MI, Baumgart JT, Wilson K, Gormally MV, Chen L, Zhang X, Ceribelli M, Duveau DY, Guha R, Ferrer M, Arnaldez FI, Ji J, Tran HL, Zhang Y, Mendoza A, Helman LJ, Thomas CJ. Matrix Screen Identifies Synergistic Combination of PARP Inhibitors and Nicotinamide Phosphoribosyltransferase (NAMPT) Inhibitors in Ewing Sarcoma. Clin Cancer Res. 2017 Dec 1;23(23):7301-7311. doi: 10.1158/1078-0432.CCR-17-1121. Epub 2017 Sep 12. PMID: 28899971; PMCID: PMC6636827.
# Potency is read from the fitted curve at half-maximal effect.
Compound,Potency,viability (% of control) [%]
COc1cc2c(Oc3ccc(NC(=O)C4(C(=O)Nc5ccc(F)cc5)CC4)cc3F)ccnc2cc1OCCCN1CCOCC1,10500 nM (active),–
C[C@@]12O[C@@H](C[C@]1(O)CO)n1c3ccccc3c3c4c(c5c6ccccc6n2c5c31)CNC4=O,526 nM (active),–
Cc1[nH]c2ccccc2c1CCNCc1ccc(C=CC(=O)NO)cc1,66.2 nM (active),–
COCCOc1ccc2c(c1)ncn2-c1ccc2cccc(N3CCC(N)CC3)c2n1,1050 nM (active),–
COc1ccc(F)c(F)c1C(=O)c1cnc(NC2CCN(S(C)(=O)=O)CC2)nc1N,743 nM (active),–
CCc1c2c(nc3ccc(O)cc13)-c1cc3c(c(=O)n1C2)COC(=O)[C@]3(O)CC,296 nM (active),–
O=C(Nc1nc2cccc(-c3ccc(CN4CCS(=O)(=O)CC4)cc3)n2n1)C1CC1,16600 nM (active),–
C=CC(=O)Nc1cccc(Oc2nc(Nc3ccc(N4CCN(C)CC4)cc3)ncc2Cl)c1,16600 nM (active),–
C1=CCOCc2cc(ccc2OCCN2CCCC2)Nc2nccc(n2)-c2cccc(c2)OCC1,935 nM (active),–
NC(=O)c1cccc2cn(-c3ccc([C@@H]4CCCNC4)cc3)nc12,–,85.4
Nc1nccc(Oc2ccc(NC(=O)c3c[nH]cc(-c4ccc(F)cc4)c3=O)cc2F)c1Cl,18700 nM (active),–
COc1cc(Nc2ncc(F)c(Nc3ccc4c(n3)N(COP(=O)(O)O)C(=O)C(C)(C)O4)n2)cc(OC)c1OC,9350 nM (active),–
CN1CCN(c2cc(C(=O)Nc3ccc4c(c3)-c3c(c(C(N)=O)nn3-c3ccc(F)cc3)CC4)c(Cl)cn2)CC1,2640 nM (active),–
Cc1cc(Nc2cc(CN3CCOCC3)c3nc(C)c(Cc4ccc(Cl)cc4F)n3n2)n[nH]1,16600 nM (active),–
COc1cc2ncn(-c3cc(OCc4ccccc4C(F)(F)F)c(C(N)=O)s3)c2cc1OC,5900 nM (active),–
CC(C)(C)OC(=O)Nc1ccc(-c2cc(C(=O)NCCCCCCC(=O)NO)no2)cc1,1870 nM (active),–
CNC(=O)c1c(F)cccc1Nc1nc(Nc2cc3c(cc2OC)CCN3C(=O)CN(C)C)nc2[nH]ccc12,9350 nM (active),–
COc1cc(=C2C=c3ccccc3=N2)[nH]c1=Cc1[nH]c(C)cc1C,5900 nM (active),–
C[C@]1(CO)CN(c2cc(C(=O)Nc3ccc4c(c3)-c3c(c(C(N)=O)nn3-c3ccc(F)cc3)CC4)c(Cl)cn2)C[C@@]1(C)CO,16600 nM (active),–
NCC(=O)Nc1ccc(-n2nc(C(F)(F)F)cc2-c2ccc3c(ccc4ccccc43)c2)cc1,20900 nM (active),–

Compound,Potency,viability (% of control) [%]
CC(=O)OCCN1C(=O)c2c(C)nc3ccc(S(=O)(=O)N4CCOCC4)cc3c2C1=O,–,121
Cc1cc(N2CCOCC2)cc2[nH]c(-c3c(NC[C@@H](O)c4cccc(Cl)c4)cc[nH]c3=O)nc12,332 nM (active),–
COc1cc2ncnc(Nc3ccc(F)c(Cl)c3)c2cc1NC(=O)C=CCN1CCCCC1,3320 nM (active),–
CC1(C)OC2=C(C(=O)c3ccccc3C2=O)[C@H](NCc2ccccc2)[C@H]1O,2350 nM (active),–
CCOc1ccccc1OCCNC(C)Cc1ccc(OC)c(S(N)(=O)=O)c1 (stereo not given),–,130
O=C(Nc1ncc(-c2cc(C(F)F)nn2-c2c(Cl)cccc2Cl)s1)C1CC1,662 nM (active),–
CC(C)c1cnn2c(NCc3ccccc3)cc(N[C@@H](CO)[C@H](O)CO)nc12,93.5 nM (active),–
CN1CCC(CNc2ccc3ncc(-c4cccc(OC(F)(F)F)c4)n3n2)CC1,5900 nM (active),–
CCN(CC)CCNC(=O)c1ccc2nc(-c3ccccc3)c(-c3ccc(CN4CCC(n5c(=O)[nH]c6ccccc65)CC4)cc3)nc2c1,332 nM (active),–
CCCCCCCCCC(=O)N[C@@H](Cc1c[nH]c2ccccc12)C(=O)N[C@H](CC(N)=O)C(=O)N[C@@H](CC(=O)O)C(=O)N[C@@H]1C(=O)NCC(=O)N[C@@H](CCCN)C(=O)N[C@@H](CC(=O)O)C(=O)N[C@H](C)C(=O)N[C@@H](CC(=O)O)C(=O)NCC(=O)N[C@H](CO)C(=O)N[C@@H]([C@@H](C)CC(=O)O)C(=O)N[C@@H](CC(=O)c2ccccc2N)C(=O)O[C@@H]1C,–,108
O=C(C=Cc1cccc(S(=O)(=O)Nc2ccccc2)c1)NO,2410 nM (active),–
OCc1ccc(-c2ccc(-c3ccc(CO)s3)o2)s1,7430 nM (active),–
CC(=O)c1c(C)c2cnc(Nc3ccc(N4CCNCC4)cn3)nc2n(C2CCCC2)c1=O,5900 nM (active),–
O=C(C=Cc1cccnc1)NCCCCC1CCN(C(=O)c2ccccc2)CC1,26.4 nM (active),–
N#Cc1c(O)c2c(-c3ccc(-c4ccccc4O)cc3)csc2[nH]c1=O,–,125
COC(=O)[C@]12CCC(C)(C)C[C@@H]1[C@@H]1C(=O)C=C3[C@@]4(C)C=C(C#N)C(=O)C(C)(C)[C@@H]4CC[C@@]3(C)[C@]1(C)CC2,332 nM (active),–
COc1cc(C(=O)N2CCC(N3CCN(C)CC3)CC2)ccc1Nc1ncc2c(n1)N(C)c1ccccc1C(=O)N2C,14800 nM (active),–
Cc1ccc(C(N)=O)cc1Nc1nccc(-c2cn(C(C)C)c3cnccc23)n1,2090 nM (active),–
Nc1nc(Nc2ccc(S(N)(=O)=O)cc2)nn1C(=O)c1c(F)cccc1F,1870 nM (active),–
O=C(Nc1cc(C(F)(F)F)cc(C(F)(F)F)c1)c1cc(Cl)ccc1O,1320 nM (active),–
